Twelve compounds from PubChem BioAssay (EPA / NIEHS) can be followed below.

SMILES strings stand for the structures. The source holds several records for some structures; these can differ, active in one and inactive in another. Active and inactive are the calls of the source. How the source made its calls: active means hit-call score of the fitted dose curve at least 0.9, where 1 is the maximum; inactive means score below 0.9.

The assay in a line: CCTE_Shafer_MEA_acute_per_network_burst_spike_number_std: CCTE's Neural Acute Assay for Standard Deviation of Number of Spikes in a Network Burst, Shafer Lab (AID 2284020).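 Further: fitted for decrease in spike-number SD versus DMSO so actives lower it.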 The procedure, abridged:
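Spontaneous network activity of primary rat cortical neurons is recorded extracellularly before and after a 40-min compound exposure (0.03-40 uM) at 37 C. The endpoint is the well's percent change in burst spike-number SD.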
`CCCN(CCC)c1c([N+](=O)[O-])cc(C(F)(F)F)cc1[N+](=O)[O-]`: the result was inactive.

Regarding `CCC(C)(C)C(=O)OC1=C(c2ccc(Cl)cc2Cl)C(=O)OC12CCCCC2`, the compound was called inactive.

On to `Oc1ccc(Cl)cc1Cc1ccccc1`, for which the call was inactive.

Consider `O=[N+]([O-])/N=C1\NCCN1Cc1ccc(Cl)nc1`, for which the call was inactive.

Turning to `N#Cc1c(Cl)c(Cl)c(Cl)c(C#N)c1Cl`, the outcome was inactive.

Consider `O=C(O)CCCOc1ccc(Cl)cc1Cl`, for which the result was inactive.

On to `CC[C@H](C)[C@H]1O[C@]2(C=C[C@@H]1C)C[C@@H]1C[C@@H](C/C=C(\C)[C@@H](O[C@H]3C[C@H](OC)[C@@H](O[C@H]4C[C@H](OC)[C@@H](O)[C@H](C)O4)[C@H](C)O3)[C@@H](C)/C=C/C=C3\CO[C@@H]4[C@H](O)C(C)=C[C@@H](C(=O)O1)[C@]34O)O2` (tested in a mixture with another compound), for which the AC50 was 0.00528 µM (active).

For the compound `CCC(C)Nc1c([N+](=O)[O-])cc(C(C)(C)C)cc1[N+](=O)[O-]` (stereo not drawn), the outcome was inactive.

On to `O=S1OCC2C(CO1)C1(Cl)C(Cl)=C(Cl)C2(Cl)C1(Cl)Cl` (stereo not drawn), for which the AC50 is 0.348 µM (active) and the outcome was inactive.

As to `Oc1cc(Cl)ccc1Oc1ccc(Cl)cc1Cl`, the result was inactive.

As to `C[C@H]1[C@H](c2ccc(Cl)cc2)SC(=O)N1C(=O)NC1CCCCC1`, the AC50 was 20 µM (active).

On to `CCCN(CCOc1c(Cl)cc(Cl)cc1Cl)C(=O)n1ccnc1`, for which the AC50 was 32.6 µM (active).
